Assay results taken from PubChem BioAssay (EPA / NIEHS).
“And” between values parts separate entries of the source, which are not always exact repeats. Identical values can stand only once. Where a structure was tested more than once in an assay, its records may differ in their call. The source made the active and inactive calls. How the source made its calls: active means hit-call score of the fitted dose curve at least 0.9, where 1 is the maximum; inconclusive means response in the unintended direction; inactive means score below 0.9.

Each compound was assayed against Estrogen receptor (Homo sapiens) (UniProt P03372) (assay: OT_ERa_GFPERaERE_0120: Odyssey Thera (OT) 2-hour HeLa Transcription Induction Assay for Estrogen Receptor (AID 2283382)).
Chain of Estrogen receptor (Homo sapiens) (P03372 whole entry, looked up): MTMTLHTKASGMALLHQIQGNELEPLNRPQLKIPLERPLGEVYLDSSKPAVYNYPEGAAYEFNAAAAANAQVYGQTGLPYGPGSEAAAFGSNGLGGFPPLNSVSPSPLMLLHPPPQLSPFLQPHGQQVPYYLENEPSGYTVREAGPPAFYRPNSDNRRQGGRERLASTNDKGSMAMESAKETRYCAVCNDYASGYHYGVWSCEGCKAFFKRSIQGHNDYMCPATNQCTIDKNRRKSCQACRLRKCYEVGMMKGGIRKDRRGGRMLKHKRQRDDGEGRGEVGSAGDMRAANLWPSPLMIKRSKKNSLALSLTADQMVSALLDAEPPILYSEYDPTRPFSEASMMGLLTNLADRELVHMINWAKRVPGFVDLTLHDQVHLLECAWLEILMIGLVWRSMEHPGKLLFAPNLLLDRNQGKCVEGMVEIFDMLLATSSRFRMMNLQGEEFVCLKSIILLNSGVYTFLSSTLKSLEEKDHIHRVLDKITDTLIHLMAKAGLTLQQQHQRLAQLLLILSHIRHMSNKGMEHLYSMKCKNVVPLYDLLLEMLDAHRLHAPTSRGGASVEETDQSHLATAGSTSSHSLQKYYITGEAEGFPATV
Description: OT_ERa_GFPERaERE_0120 is a cell-based, single-readout assay that uses HeLa, a human cervix cell line, with measurements taken at 2 hours after chemical dosing in a 384-well plate.OT_ERa_GFPERaERE_0120 is one of one assay component(s) measured or calculated from the OT_ERa_GFPERaERE_0120 assay. It is designed to make measurements of fluorescent protein induction, a form of inducible reporter, as detected with optical microscopy: fluorescence microscopy signals by Microscopy technology.Data from the assay component OT_ERa_GFPERaERE_0120 was analyzed into 1 assay endpoint. This assay endpoint, OT_ERa_EREGFP_0120, was analyzed in the positive analysis fitting direction relative to DMSO as the negative control and baseline of activity. Using a type of inducible reporter, measures of receptor for gain-of-signal activity can be used to understand the reporter gene at the pathway-level as they relate to the gene ESR1. Furthermore, this assay endpoint can be referred to as a primary readout, because the performed assay has only produced 1 assay endpoint. To generalize the intended target to other relatable targets, this assay endpoint is annotated to the nuclear receptor intended target family, where the subfamily is steroidal.
All assay endpoints are quantified using high content image analysis algorithms.
CC(C)CCCCCCOC(=O)CCCCC(=O)OCCCCCCC(C)C was tested, and the outcome was “inactive”. For ClC1=C(Cl)C(Cl)(Cl)C(Cl)=C1Cl, the outcome was “inactive”. With CC(C)(C)c1cc(C(C)(C)C)c(O)c(C(C)(C)C)c1 the outcome was “inactive”. For CCCCCCCC(=O)O, the outcome was “inactive”. O=[N+]([O-])c1ccc(O)cc1 was tested, and the outcome was “inactive”. In the case of Cc1ccc(S(=O)(=O)O)c(C)c1, the outcome is reported as “inactive”. With CC(C)(C)CC(C)(C)c1ccc(O)c(-n2nc3ccccc3n2)c1 the outcome was “inactive”. In the case of CCCCCCCCCCCCCC[N+](C)(C)C, the AC50 is reported as 69.9 µM (active). With NC(=O)N(O)[C@@H]1C=C[C@H](Oc2cccc(Oc3ccc(F)cc3)c2)C1 the outcome was “inactive”. In the case of C=C(C)C(=O)OCCC(F)(F)C(F)(F)C(F)(F)C(F)(F)C(F)(F)C(F)(F)F, the AC50 is reported as 12.5 µM (active). With OCCC(F)(F)C(F)(F)C(F)(F)C(F)(F)C(F)(F)C(F)(F)C(F)(F)C(F)(F)F the AC50 was 3.54 µM (active). With c1ccc2cc3c(ccc4ccccc43)cc2c1 the outcome was “inactive” and the AC50 was 59.4 µM (active). For CN1CCN(c2ccccc2/C=C2\SCCN(c3ccc(Cl)c(Cl)c3)C2=O)CC1, the AC50 was 68.3 µM (active). COC(=O)CCCCC(=O)OC was tested, and the outcome was “inactive”. In the case of CCc1nn(C2CCCCC2)c2cc(C3(C#N)CCC(C(=O)O)CC3)ccc12 (stereo not given), the outcome is reported as “inactive”. In the case of O=C1OC2(c3ccccc31)c1cc(Br)c(O)c(Br)c1Oc1c2cc(Br)c(O)c1Br, the outcome is reported as “inactive”. OCCC(F)(F)C(F)(F)C(F)(F)C(F)(F)C(F)(F)C(F)(F)F was tested, and the AC50 was 11.6 µM (active). CN1CCC[C@H]1c1cccnc1 was tested, and the outcome was “inactive”. In the case of CCC(C)(C)C1CCC(O)CC1 (stereo not given), the outcome is reported as “inactive” and the AC50 is reported as 27.5 µM (active) and 24.4 µM (active). CCCCCCCCCCCCc1ccccc1S(=O)(=O)O was tested, and the AC50 was 94.4 µM (active). CCCCC(CC)COC(=O)CCCCC(=O)OCc1ccccc1 (stereo not given) was tested, and the outcome was “inactive”. In the case of CCCOC(=O)c1ccc(O)cc1, the outcome is reported as “inactive”. CCCCCCCCC(=O)O was tested, and the outcome was “inactive”. With c1ccc2c(c1)ccc1ccccc12 the outcome was “inactive”. With N#C[C@@H]1CC(F)(F)CN1C(=O)CNC1CC2CCC(C1)N2c1ncccn1 (stereo not given in full) the outcome was “inactive”. With CN(C)C=O the outcome was “inactive”. With Cc1cc(CCN2CCN(c3nsc4ccccc34)CC2)cc2c1NC(=O)CC2(C)C the AC50 was 15.3 µM (active). CC1=C(/C=C/C(C)=C/C=C/C(C)=C/C(=O)O)C(C)(C)CCC1 was tested, and the outcome was “inactive”. For O=C(O)c1ccccc1C(c1ccc(O)cc1)c1ccc(O)cc1, the outcome was “inactive”. For CCCCCCCCCCCCN1CCCC1=O, the outcome was “inactive”. OC1CCCCC1 was tested, and the outcome was “inactive”. With CCCCC(CC)COC(=O)CCCCC(=O)OCC(CC)CCCC (stereo not given) the outcome was “inactive”. In the case of NC(=O)N1C(=O)C(C(=O)c2cc(Cl)cs2)c2cc(F)c(Cl)cc21 (stereo not given), the outcome is reported as “inactive”. COc1ccc([N+](=O)[O-])cc1N was tested, and the outcome was “inactive”. For CC(O)C(=O)O (stereo not given), the outcome was “inactive”. CCOC(=O)CC(O)(CC(=O)OCC)C(=O)OCC was tested, and the outcome was “inactive”. With CCN(CC)CCNc1ccc(CNC=O)c2sc3ccc(OC)cc3c(=O)c12 the AC50 was 20.2 µM (active). With CC(=O)NC1(c2cccc(F)c2)CCN(CC[C@@]2(c3ccc(Cl)c(Cl)c3)CN(c3ccccc3)C(=O)CO2)CC1 the AC50 was 62.3 µM (active).
